Our source for the binding signal values is publication PMC7862700, “An all-to-all approach to the identification of sequence-specific readers for epigenetic DNA modifications on cytosine”.

Common to all, as to experiment: DAPPL (digital affinity profiling via proximity ligation, sequencing); 10 mM Tris-HCl pH 7.5, 50 mM NaCl, 1 mM DTT, 4% glycerol, room temperature, 30 min; GST-TFs on glutathione beads, 16-mer random dsDNA library, 0.1% formaldehyde crosslink after washing; high values mean tight binding
One experiment deals with T1, FEV (Homo sapiens, UniProt Q99581 1-238).
T1 sequence: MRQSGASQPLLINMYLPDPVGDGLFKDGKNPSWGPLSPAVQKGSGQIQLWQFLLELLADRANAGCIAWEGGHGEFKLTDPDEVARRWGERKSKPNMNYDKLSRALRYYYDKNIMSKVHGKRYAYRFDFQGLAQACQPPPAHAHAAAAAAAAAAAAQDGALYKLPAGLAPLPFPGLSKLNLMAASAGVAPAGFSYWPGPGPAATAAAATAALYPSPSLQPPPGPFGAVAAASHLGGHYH
Particulars: protein: recombinant; tags: N-terminal GST; dsDNA, one strand shown. An outline of the steps: (§1)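 Pools were built from human transcription factors expressed in yeast as GST fusions, captured on glutathione beads and DNA-barcoded, along with a tag-only sample. Incubation with 200 nmole of a 16-mer random double-stranded DNA library lasted 30 min at room temperature in Tris/NaCl/DTT/glycerol buffer, and was followed by washing, 0.1% formaldehyde crosslinking, proximity ligation, PCR amplification and Illumina NextSeq500 sequencing. Binding signal is the quotient of each hexamer's read frequency for a factor and its frequency for the tag-only sample.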

The target in the next experiment is ETV5 (Homo sapiens, UniProt P41161 1-510). Particulars: protein: recombinant; tags: N-terminal GST; dsDNA, one strand shown. An outline of the steps:
as §1

The target of the next experiment is HSF1 (Homo sapiens, UniProt Q00613 1-529). As to conditions: protein: recombinant; tags: N-terminal GST; chain copies: 3; dsDNA, one strand shown. In outline:
as §1

The target in the next experiment is T2, SPIC (Homo sapiens, UniProt Q8N5J4 1-248).
T2 sequence: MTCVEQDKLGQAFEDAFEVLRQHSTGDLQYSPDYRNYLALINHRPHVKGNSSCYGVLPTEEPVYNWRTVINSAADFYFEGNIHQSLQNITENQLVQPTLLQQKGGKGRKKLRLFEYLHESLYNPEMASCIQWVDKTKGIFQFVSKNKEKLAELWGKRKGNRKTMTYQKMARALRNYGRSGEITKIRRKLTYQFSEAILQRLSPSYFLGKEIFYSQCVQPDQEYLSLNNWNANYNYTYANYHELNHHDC
As to conditions: protein: recombinant; tags: N-terminal GST; dsDNA, one strand shown. In outline: as §1

Another experiment addresses ELF4 (Homo sapiens, UniProt Q99607 1-663). As to conditions: protein: recombinant; tags: N-terminal GST; dsDNA, one strand shown. In outline:
as §1

For the next experiment, the target named is T3, ELK4 (Homo sapiens, UniProt P28324-2 1-405).
T3 sequence: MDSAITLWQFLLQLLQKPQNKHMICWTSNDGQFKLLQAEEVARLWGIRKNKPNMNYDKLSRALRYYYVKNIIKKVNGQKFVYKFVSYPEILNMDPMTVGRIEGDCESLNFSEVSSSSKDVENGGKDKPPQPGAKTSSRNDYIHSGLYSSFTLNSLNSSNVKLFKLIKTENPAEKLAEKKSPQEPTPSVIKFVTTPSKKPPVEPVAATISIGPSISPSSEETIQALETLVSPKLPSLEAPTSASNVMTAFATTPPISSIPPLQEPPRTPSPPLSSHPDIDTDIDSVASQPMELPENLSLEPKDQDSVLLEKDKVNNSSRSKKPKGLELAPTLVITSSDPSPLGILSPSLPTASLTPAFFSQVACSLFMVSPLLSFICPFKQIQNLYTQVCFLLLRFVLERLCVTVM
As to conditions: protein: recombinant; tags: N-terminal GST; dsDNA, one strand shown. An outline of the steps:
as §1

Another experiment addresses T4, ETV2 (Homo sapiens, UniProt O00321 1-342).
T4 sequence: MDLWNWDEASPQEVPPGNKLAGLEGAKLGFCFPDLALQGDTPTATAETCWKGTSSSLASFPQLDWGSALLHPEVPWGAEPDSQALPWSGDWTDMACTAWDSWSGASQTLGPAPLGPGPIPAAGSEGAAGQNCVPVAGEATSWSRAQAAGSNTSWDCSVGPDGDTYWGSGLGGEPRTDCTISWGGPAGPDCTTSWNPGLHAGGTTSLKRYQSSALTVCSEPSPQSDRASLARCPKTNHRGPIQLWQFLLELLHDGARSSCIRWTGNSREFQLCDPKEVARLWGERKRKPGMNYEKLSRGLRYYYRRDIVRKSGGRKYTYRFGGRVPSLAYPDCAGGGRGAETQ
As to conditions: protein: recombinant; tags: N-terminal GST; dsDNA, one strand shown. An outline of the steps: as §1

For a further experiment, the target named is T5, ELF3 (Homo sapiens, UniProt P78545 1-371).
T5 sequence: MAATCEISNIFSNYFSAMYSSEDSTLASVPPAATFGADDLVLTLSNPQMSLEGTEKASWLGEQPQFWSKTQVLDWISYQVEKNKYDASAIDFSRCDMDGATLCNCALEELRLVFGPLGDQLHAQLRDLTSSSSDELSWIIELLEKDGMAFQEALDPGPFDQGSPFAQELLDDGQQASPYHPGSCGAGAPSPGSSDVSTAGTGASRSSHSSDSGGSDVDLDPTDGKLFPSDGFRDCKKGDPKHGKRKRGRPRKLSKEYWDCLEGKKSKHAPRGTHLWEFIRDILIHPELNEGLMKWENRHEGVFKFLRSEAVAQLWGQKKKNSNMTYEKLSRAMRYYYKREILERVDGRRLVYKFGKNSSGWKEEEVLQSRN
As to conditions: protein: recombinant; tags: N-terminal GST; dsDNA, one strand shown. An outline of the steps:
as §1

Another experiment addresses CRX (Homo sapiens, UniProt O43186 1-299). As to conditions: protein: recombinant; tags: N-terminal GST; dsDNA, one strand shown. In outline:
as §1

In another experiment the target is ETV1 (Homo sapiens, UniProt P50549 1-477). As to conditions: protein: recombinant; tags: N-terminal GST; dsDNA, one strand shown. In outline: as §1
Sequence of ETV1 (P50549 whole entry): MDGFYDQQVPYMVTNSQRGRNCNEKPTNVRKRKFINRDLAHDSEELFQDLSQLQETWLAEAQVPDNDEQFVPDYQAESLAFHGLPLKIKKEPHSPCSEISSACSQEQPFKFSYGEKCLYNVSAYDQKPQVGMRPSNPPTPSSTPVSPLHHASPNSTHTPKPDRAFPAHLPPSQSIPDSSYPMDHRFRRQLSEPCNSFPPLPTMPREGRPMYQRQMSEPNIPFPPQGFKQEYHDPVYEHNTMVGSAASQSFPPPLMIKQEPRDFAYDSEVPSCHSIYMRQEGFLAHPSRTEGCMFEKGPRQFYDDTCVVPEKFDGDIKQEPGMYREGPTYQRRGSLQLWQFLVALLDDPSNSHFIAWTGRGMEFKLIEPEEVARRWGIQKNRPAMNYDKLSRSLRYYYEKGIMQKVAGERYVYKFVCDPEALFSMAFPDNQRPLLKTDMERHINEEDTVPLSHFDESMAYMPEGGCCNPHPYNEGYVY

Sequence of HSF1 (Q00613 whole entry): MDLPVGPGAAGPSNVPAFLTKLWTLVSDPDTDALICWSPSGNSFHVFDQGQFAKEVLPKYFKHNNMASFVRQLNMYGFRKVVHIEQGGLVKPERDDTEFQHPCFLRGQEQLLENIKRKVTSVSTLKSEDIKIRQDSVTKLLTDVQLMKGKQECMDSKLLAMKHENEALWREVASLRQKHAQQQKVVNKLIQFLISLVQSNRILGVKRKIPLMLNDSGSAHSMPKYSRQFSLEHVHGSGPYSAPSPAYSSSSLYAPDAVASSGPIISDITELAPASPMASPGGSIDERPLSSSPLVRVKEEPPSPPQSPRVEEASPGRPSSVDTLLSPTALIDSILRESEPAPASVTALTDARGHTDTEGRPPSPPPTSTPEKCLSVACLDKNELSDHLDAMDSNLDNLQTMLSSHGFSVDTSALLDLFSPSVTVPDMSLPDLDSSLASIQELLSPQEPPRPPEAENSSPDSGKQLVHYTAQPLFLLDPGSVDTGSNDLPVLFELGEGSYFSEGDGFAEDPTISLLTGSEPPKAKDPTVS
Sequence of ELF4 (Q99607 whole entry): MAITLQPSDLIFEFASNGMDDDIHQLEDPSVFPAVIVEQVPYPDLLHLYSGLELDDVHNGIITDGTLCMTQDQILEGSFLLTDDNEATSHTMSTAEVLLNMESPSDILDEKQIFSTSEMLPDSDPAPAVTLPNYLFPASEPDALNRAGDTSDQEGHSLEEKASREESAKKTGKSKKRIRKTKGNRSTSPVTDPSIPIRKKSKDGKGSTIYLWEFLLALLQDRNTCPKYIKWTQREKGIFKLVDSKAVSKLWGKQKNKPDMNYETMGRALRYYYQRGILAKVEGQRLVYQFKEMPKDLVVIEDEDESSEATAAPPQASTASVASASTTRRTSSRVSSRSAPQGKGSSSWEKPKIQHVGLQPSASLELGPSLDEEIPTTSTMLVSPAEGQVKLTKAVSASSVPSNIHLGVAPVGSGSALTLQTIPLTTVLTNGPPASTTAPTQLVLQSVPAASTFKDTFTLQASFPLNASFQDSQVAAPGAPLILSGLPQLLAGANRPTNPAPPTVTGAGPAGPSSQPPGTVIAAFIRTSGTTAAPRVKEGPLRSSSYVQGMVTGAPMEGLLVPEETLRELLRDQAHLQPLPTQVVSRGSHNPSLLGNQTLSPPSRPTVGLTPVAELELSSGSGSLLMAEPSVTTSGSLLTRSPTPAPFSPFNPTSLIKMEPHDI
Sequence of ETV5 (P41161 whole entry): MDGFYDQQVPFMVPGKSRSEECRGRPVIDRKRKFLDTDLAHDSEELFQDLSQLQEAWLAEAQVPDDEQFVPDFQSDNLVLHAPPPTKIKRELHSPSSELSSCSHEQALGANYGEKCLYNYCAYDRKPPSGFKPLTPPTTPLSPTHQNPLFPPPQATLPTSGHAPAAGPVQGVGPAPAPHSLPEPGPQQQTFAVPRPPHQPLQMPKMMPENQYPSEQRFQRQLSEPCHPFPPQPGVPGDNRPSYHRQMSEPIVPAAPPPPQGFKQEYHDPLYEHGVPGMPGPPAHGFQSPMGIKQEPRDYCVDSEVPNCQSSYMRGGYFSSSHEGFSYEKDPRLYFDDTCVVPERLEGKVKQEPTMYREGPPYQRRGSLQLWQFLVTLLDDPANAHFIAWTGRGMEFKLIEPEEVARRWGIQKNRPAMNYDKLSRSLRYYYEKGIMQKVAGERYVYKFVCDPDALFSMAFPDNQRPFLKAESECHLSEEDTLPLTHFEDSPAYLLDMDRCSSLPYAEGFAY
Sequence of CRX (O43186 whole entry): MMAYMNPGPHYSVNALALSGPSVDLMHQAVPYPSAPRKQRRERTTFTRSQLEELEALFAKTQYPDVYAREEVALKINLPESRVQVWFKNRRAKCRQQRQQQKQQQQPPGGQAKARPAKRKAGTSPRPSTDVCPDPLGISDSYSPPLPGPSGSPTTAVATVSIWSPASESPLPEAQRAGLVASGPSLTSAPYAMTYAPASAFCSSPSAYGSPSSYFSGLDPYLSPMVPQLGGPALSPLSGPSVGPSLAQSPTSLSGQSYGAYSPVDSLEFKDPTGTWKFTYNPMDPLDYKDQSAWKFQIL

As to AATCTG, the binding signal in the experiment with FEV was 1.41 fold enrichment (6-mer frequency, TF over GST control); in the experiment with ETV5, 1.4 fold enrichment (6-mer frequency, TF over GST control); in the experiment with HSF1, 2.17 fold enrichment (6-mer frequency, TF over GST control); with SPIC it was 1.52 fold enrichment (6-mer frequency, TF over GST control); with ELF4, 1.57 fold enrichment (6-mer frequency, TF over GST control); in the experiment with ELK4 it was 1.55 fold enrichment (6-mer frequency, TF over GST control). In addition, the binding signal with ETV2 is 1.45 fold enrichment (6-mer frequency, TF over GST control); in the experiment with ELF3, 1.47 fold enrichment (6-mer frequency, TF over GST control); in the experiment with CRX, 2.75 fold enrichment (6-mer frequency, TF over GST control); with ETV1, 1.58 fold enrichment (6-mer frequency, TF over GST control).
Consider ACTAAA, for which the binding signal in the experiment with FEV was 1.24 fold enrichment (6-mer frequency, TF over GST control); with ETV5 it was 1.24 fold enrichment (6-mer frequency, TF over GST control); with HSF1 it was 1.37 fold enrichment (6-mer frequency, TF over GST control); with SPIC, 1.14 fold enrichment (6-mer frequency, TF over GST control); in the experiment with ELF4, 1.31 fold enrichment (6-mer frequency, TF over GST control); with ELK4, 1.4 fold enrichment (6-mer frequency, TF over GST control). Moreover, the binding signal in the experiment with ETV2 was 1.24 fold enrichment (6-mer frequency, TF over GST control); with ELF3, 1.33 fold enrichment (6-mer frequency, TF over GST control); with CRX it was 1.6 fold enrichment (6-mer frequency, TF over GST control); with ETV1, 1.31 fold enrichment (6-mer frequency, TF over GST control).
For the sequence CTTGGT, the binding signal was 1.33 fold enrichment (6-mer frequency, TF over GST control) with FEV; 1.46 fold enrichment (6-mer frequency, TF over GST control) with ETV5; 1.18 fold enrichment (6-mer frequency, TF over GST control) in the experiment with HSF1; 1.61 fold enrichment (6-mer frequency, TF over GST control) in the experiment with SPIC; 1.58 fold enrichment (6-mer frequency, TF over GST control) with ELF4; 1.53 fold enrichment (6-mer frequency, TF over GST control) with ELK4. Besides, the binding signal in the experiment with ETV2 is 1.53 fold enrichment (6-mer frequency, TF over GST control); in the experiment with ELF3, 1.51 fold enrichment (6-mer frequency, TF over GST control); with CRX, 1.21 fold enrichment (6-mer frequency, TF over GST control); with ETV1 it was 1.53 fold enrichment (6-mer frequency, TF over GST control).
For AAATAT, the binding signal is 1.28 fold enrichment (6-mer frequency, TF over GST control) in the experiment with FEV; 1.36 fold enrichment (6-mer frequency, TF over GST control) in the experiment with ETV5; 1.29 fold enrichment (6-mer frequency, TF over GST control) with HSF1; 1.43 fold enrichment (6-mer frequency, TF over GST control) with SPIC; 1.34 fold enrichment (6-mer frequency, TF over GST control) in the experiment with ELF4; 1.24 fold enrichment (6-mer frequency, TF over GST control) with ELK4. The binding signal with ETV2 is 1.49 fold enrichment (6-mer frequency, TF over GST control); with ELF3 it was 1.54 fold enrichment (6-mer frequency, TF over GST control); with CRX it was 1.39 fold enrichment (6-mer frequency, TF over GST control); with ETV1 it was 1.39 fold enrichment (6-mer frequency, TF over GST control).
Turning to CTACCG, the binding signal with FEV was 1.7 fold enrichment (6-mer frequency, TF over GST control); in the experiment with ETV5, 1.64 fold enrichment (6-mer frequency, TF over GST control); with HSF1 it was 1.16 fold enrichment (6-mer frequency, TF over GST control); in the experiment with SPIC it was 1.62 fold enrichment (6-mer frequency, TF over GST control); with ELF4 it was 1.59 fold enrichment (6-mer frequency, TF over GST control); with ELK4, 1.38 fold enrichment (6-mer frequency, TF over GST control). For the same sequence, the binding signal with ETV2 is 1.47 fold enrichment (6-mer frequency, TF over GST control); with ELF3, 1.67 fold enrichment (6-mer frequency, TF over GST control); in the experiment with CRX it was 1.02 fold enrichment (6-mer frequency, TF over GST control); with ETV1 it was 1.62 fold enrichment (6-mer frequency, TF over GST control).
On to CCTTGG, for which the binding signal with FEV is 1.17 fold enrichment (6-mer frequency, TF over GST control); in the experiment with ETV5, 1.21 fold enrichment (6-mer frequency, TF over GST control); with HSF1, 1.1 fold enrichment (6-mer frequency, TF over GST control); in the experiment with SPIC, 1.23 fold enrichment (6-mer frequency, TF over GST control); with ELF4 it was 1.27 fold enrichment (6-mer frequency, TF over GST control); with ELK4, 1.37 fold enrichment (6-mer frequency, TF over GST control). The binding signal in the experiment with ETV2 is 1.28 fold enrichment (6-mer frequency, TF over GST control); in the experiment with ELF3, 1.22 fold enrichment (6-mer frequency, TF over GST control); in the experiment with CRX it was 1.09 fold enrichment (6-mer frequency, TF over GST control); in the experiment with ETV1 it was 1.35 fold enrichment (6-mer frequency, TF over GST control).
For the sequence ATGCAT, the binding signal with FEV is 1.18 fold enrichment (6-mer frequency, TF over GST control); with ETV5, 1.19 fold enrichment (6-mer frequency, TF over GST control); in the experiment with HSF1, 1 fold enrichment (6-mer frequency, TF over GST control); with SPIC, 1.31 fold enrichment (6-mer frequency, TF over GST control); with ELF4 it was 1.28 fold enrichment (6-mer frequency, TF over GST control); with ELK4 it was 1.11 fold enrichment (6-mer frequency, TF over GST control). Moreover, the binding signal is 1.27 fold enrichment (6-mer frequency, TF over GST control) with ETV2; 1.07 fold enrichment (6-mer frequency, TF over GST control) with ELF3; 1.05 fold enrichment (6-mer frequency, TF over GST control) with CRX; 1.15 fold enrichment (6-mer frequency, TF over GST control) with ETV1.
